Source: PubChem BioAssay (The Scripps Research Institute Molecular Screening Center)
NR5A2 inv ag = inverse agonists of human LRH-1 (NR5A2). O00482. HEK293T StAR-luciferase reporter, LRH-1 transfected, 24 h. inhibition, % at 3.6 µM. actives 0.13% (n = 360,000). AID 602396;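 active means inhibition above the mean inhibition of all tested compounds plus 3 SD, cut at about 73% in these data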
NCOA2 inhibitor = human SRC2 (NCOA2) inhibition; inhibition, % at 9 µM; HEK293 GAL4-SRC2 luciferase reporter, luminescence; Q15596; actives 0.17% (n = 370,000);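 active means inhibition above the mean inhibition of all tested compounds plus 3 SD, set per campaign, cut at about 52% in these data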
GalR3 antagonist = blocks the human galanin receptor 3. HEK293 GalR3-CNG cAMP membrane potential fluorescence; galR3 body fused to GalR1 C-terminus. inhibition, % at 3 µM. AID 651719. O60755. actives 0.44% (n = 360,000);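 active means inhibition above the screen-wide average plus 3 SD, cut at about 13% in these data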;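 further: forskolin and galanin both at EC90 stimulate the cells; cAMP rise reported by CNG channel membrane potential dye signal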
NCOA1 inh = inhibits human SRC1 coactivator | Q15788 | HEK293 GAL4-SRC1 luciferase reporter, luminescence | actives 0.12% (n = 360,000) | inhibition, % at 3.6 µM;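 active means inhibition above the campaign mean plus 3 SD, with each screening campaign given its own cutoff, cut at about 60% in these data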
NCOA3 inh = inhibits human SRC3 coactivator; inhibition, % at 3.6 µM; actives 0.17% (n = 360,000); Q9Y6Q9; HEK293 GAL4-SRC3 luciferase reporter, luminescence;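 active means inhibition above a per-campaign cutoff, the mean of all compounds plus 3 SD, cut at about 60% in these data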;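 further: higher means less SRC3-driven luciferase light from the GAL4 reporter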
NR2F2 inh = NR2F2 (human) inhibition, primary screen; P24468; HEK293T NGFI-A luciferase reporter, luminescence; inhibition, % at 8.6 µM; actives 0.7% (n = 370,000); AID 686940;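 active means inhibition above a per-plate cutoff, mean inhibition of test wells between control levels plus 3 SD, cut at about 38% in these data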;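 further: cells cotransfected with COUP-TFII expression vector driving the NGFI-A reporter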
GalR3 conf = GalR3 (human) antagonism, confirmation; AID 652245; HEK293 GalR3 CNG cAMP biosensor, membrane potential fluorescence; galR3 fused to GalR1 carboxy tail; challenged with forskolin and galanin at EC90; actives 59% (n = 1,600); shares compounds with GalR3 antagonist; inhibition, % at 3 µM;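 active means inhibition above the primary screen's cutoff, the mean inhibition of all screened compounds plus 3 SD, cut at about 13% in these data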
CNG parental = counter-screen for GalR3 antagonists: nonspecific agonists in parental HEK-CNG cells | shares compounds with GalR3 antagonist | actives 10% (n = 1,600) | activation, % at 3 µM | HEK293-CNG parental cells, cAMP membrane potential fluorescence; normalised: DMSO wells 0%, forskolin wells 100%; in the data active means activation above about 1.3%
Gal4-VP16 ctr = VP16 inhibition counter-screen for COUP-TFII; shares compounds with NR2F2 inh; HEK293 Gal4-VP16 luciferase reporter, luminescence; inhibition, % at 8.5 µM; actives 25% (n = 2,500); in the data active means inhibition above about 13%
NR2F2 inh conf = COUP-TFII (NR2F2) inhibition, confirmation assay. shares compounds with NR2F2 inh. HEK293 NGFI-A luciferase reporter, luminescence. inhibition, % at 8.5 µM. actives 45% (n = 2,500);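 active means mean inhibition over three repeats above a set limit taken from the earlier primary screen, cut at about 38% in these data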
Hits are given with their value; ! = a repeat was not active. An excerpt weighted towards active compounds, which were near 1.1% of everything screened.

How did CCc1ccc(NC(=O)c2nc(S(=O)(=O)Cc3ccccc3)ncc2Cl)cc1 do in these assays?
NR5A2 inv ag: inactive; NCOA2 inhibitor: inactive; GalR3 antagonist: inactive; NCOA1 inh: inactive; NCOA3 inh: inactive; NR2F2 inh: inactive

What do the screens show for `CN(C)c1ccc(C(=N)Cc2ccc3ccccc3n2)cc1`?
NR5A2 inv ag: inactive; NCOA2 inhibitor: inactive; GalR3 antagonist: inactive; NCOA1 inh: inactive; NCOA3 inh: inactive; NR2F2 inh: inactive

How did COc1ccc(CCN2C(=O)CC(C(N)=O)SC2=Nc2ccc(F)cc2)cc1OC (stereo not drawn) do in these assays?
NR5A2 inv ag: inactive; NCOA2 inhibitor: inactive; GalR3 antagonist: inactive; NCOA1 inh: inactive; NCOA3 inh: inactive; NR2F2 inh: inactive

Results for COc1cc(C)c(Br)cc1S(=O)(=O)NCc1ccncc1 ?
NR5A2 inv ag: inactive; NCOA2 inhibitor: inactive; GalR3 antagonist: 39.4; NCOA1 inh: inactive; NCOA3 inh: inactive; NR2F2 inh: 56.9; GalR3 conf: 58.0; CNG parental: inactive; Gal4-VP16 ctr: inactive; NR2F2 inh conf: inactive

What do the screens show for `CC1CN(C(=O)Nc2cccc(C(F)(F)F)c2)CC(C)O1` (stereo not drawn)?
NR5A2 inv ag: inactive; NCOA2 inhibitor: inactive; NCOA1 inh: inactive; NCOA3 inh: inactive; NR2F2 inh: inactive; GalR3 conf: inactive; CNG parental: inactive

What do the screens show for `Cc1cc(Br)c(OCc2ccc(C(=O)N/N=C/c3ccc[nH]3)cc2)c(Br)c1`?
NR5A2 inv ag: 90.6; NCOA2 inhibitor: inactive; GalR3 antagonist: 61.0; NCOA1 inh: inactive; NCOA3 inh: 75.8; NR2F2 inh: 68.3; GalR3 conf: inactive; CNG parental: inactive; Gal4-VP16 ctr: 28.9; NR2F2 inh conf: 78.3

How did CCC(CC)C(=O)N(C)c1c(C)nc2c(OCc3ccccc3OC)cccn12 do in these assays?
NR5A2 inv ag: inactive; NCOA2 inhibitor: inactive; GalR3 antagonist: inactive; NCOA1 inh: inactive; NCOA3 inh: inactive; NR2F2 inh: inactive

Results for Cc1nnsc1C(=O)NC1CCCc2c1cnn2-c1ccc(F)cc1F (stereo not drawn) ?
NR5A2 inv ag: inactive; NCOA2 inhibitor: inactive; GalR3 antagonist: 105; NCOA1 inh: inactive; NCOA3 inh: inactive; NR2F2 inh: 64; GalR3 conf: 103; CNG parental: inactive; Gal4-VP16 ctr: inactive; NR2F2 inh conf: 66

What do the screens show for `Cc1oc(-c2ccc(Cl)cc2)nc1CSCC(=O)NC1CCN(Cc2ccccc2)CC1`?
NR5A2 inv ag: inactive; NCOA2 inhibitor: inactive; GalR3 antagonist: 96; NCOA1 inh: inactive; NCOA3 inh: inactive; NR2F2 inh: 52; GalR3 conf: 106; CNG parental: inactive; Gal4-VP16 ctr: 15; NR2F2 inh conf: 57

Results for COc1ccc(NS(=O)(=O)c2ccc(-c3coc(C)n3)cc2)cc1OC ?
NR5A2 inv ag: inactive; NCOA2 inhibitor: inactive; GalR3 antagonist: 85.4; NCOA1 inh: inactive; NCOA3 inh: inactive; NR2F2 inh: 51.5; GalR3 conf: 100.1; CNG parental: inactive; Gal4-VP16 ctr: inactive; NR2F2 inh conf: 59.3

What do the screens show for `COc1ccc(NS(=O)(=O)c2cccc(NC(=O)COc3ccc(OC)cc3)c2)cc1`?
NR5A2 inv ag: inactive; NCOA2 inhibitor: inactive; GalR3 antagonist: inactive; NCOA1 inh: inactive; NCOA3 inh: inactive; NR2F2 inh: inactive

How did CN(C)S(=O)(=O)N1CCC(Oc2cccc(C(=O)NC3CCCCCC3)c2)CC1 do in these assays?
NR5A2 inv ag: inactive; NCOA2 inhibitor: inactive; GalR3 antagonist: 29; NCOA1 inh: inactive; NCOA3 inh: inactive; NR2F2 inh: 63; GalR3 conf: 100; CNG parental: inactive; Gal4-VP16 ctr: inactive; NR2F2 inh conf: 66

What do the screens show for `COC(=O)C[C@@H]1C=C[C@@H](NC(=O)CN(C)C)[C@@H](CO)O1`?
NR5A2 inv ag: inactive; NCOA2 inhibitor: inactive; GalR3 antagonist: inactive; NR2F2 inh: inactive

How did CC(=O)Nc1nonc1-c1ccccc1 do in these assays?
NR5A2 inv ag: inactive; NCOA2 inhibitor: inactive; GalR3 antagonist: inactive; NCOA1 inh: inactive; NCOA3 inh: inactive; NR2F2 inh: inactive

Results for O=C(NCc1ccncc1)c1ccc(-c2ccc(F)c(F)c2)c2ccoc12 ?
NR5A2 inv ag: inactive; NCOA2 inhibitor: inactive; GalR3 antagonist: 29.2; NCOA1 inh: inactive; NCOA3 inh: inactive; NR2F2 inh: 70.1; GalR3 conf: inactive; CNG parental: inactive; Gal4-VP16 ctr: inactive; NR2F2 inh conf: 41.0

How did COc1cccc(C2=Cc3ccc(F)cc3C(CC(C)=O)N2c2ccc(-c3cncnc3)cc2)c1 (stereo not drawn) do in these assays?
NR5A2 inv ag: inactive; NCOA2 inhibitor: inactive; GalR3 antagonist: inactive; NR2F2 inh: inactive

How did Cc1cc(C)c(CN2CCN(C(=O)Cn3cnc4c(NCc5ccccc5)ncnc43)CC2)c(C)c1 do in these assays?
NR5A2 inv ag: inactive; NCOA2 inhibitor: inactive; GalR3 antagonist: 105; NCOA1 inh: inactive; NCOA3 inh: inactive; NR2F2 inh: 80; GalR3 conf: 106; CNG parental: inactive; Gal4-VP16 ctr: inactive; NR2F2 inh conf: 70

Results for COc1ccc(-c2ccc(C(=O)NCc3ccncc3)c3occc23)c(C)c1 ?
NR5A2 inv ag: inactive; NCOA2 inhibitor: inactive; GalR3 antagonist: 90.0; NCOA1 inh: inactive; NCOA3 inh: inactive; NR2F2 inh: 68.5; GalR3 conf: 102.6; CNG parental: inactive; Gal4-VP16 ctr: inactive; NR2F2 inh conf: 55.9

Results for O=[N+]([O-])c1c(Nc2ccccc2O)ccc2nonc12 ?
NR5A2 inv ag: inactive; NCOA2 inhibitor: inactive; GalR3 antagonist: inactive; NCOA1 inh: inactive; NCOA3 inh: inactive; NR2F2 inh: inactive

How did COc1ccc(-c2nc3ccccc3n2Cc2ccc(C)cc2)cc1 do in these assays?
NR5A2 inv ag: inactive; NCOA2 inhibitor: inactive; GalR3 antagonist: inactive; NCOA1 inh: inactive; NCOA3 inh: inactive; NR2F2 inh: inactive

How did O=C(CN1C(=O)/C(=C/c2ccc(F)cc2)SC1=S)N1CCN(CCc2ccccn2)CC1 do in these assays?
NR5A2 inv ag: inactive; NCOA2 inhibitor: inactive; GalR3 antagonist: inactive; NCOA1 inh: inactive; NCOA3 inh: inactive; NR2F2 inh: inactive

What do the screens show for `Cc1oc(-c2ccc(Cl)cc2)nc1CN1CCCC(C(=O)NCc2cccnc2)C1` (stereo not drawn)?
NR5A2 inv ag: inactive; NCOA2 inhibitor: inactive; GalR3 antagonist: 83; NCOA1 inh: inactive; NCOA3 inh: inactive; NR2F2 inh: 52; GalR3 conf: 111; CNG parental: inactive; Gal4-VP16 ctr: inactive; NR2F2 inh conf: 46
